From PubChem BioAssay AID893 (National Center for Advancing Translational Sciences (NCATS), 2007)
Out of some 75,000 compounds screened, about 5,700 (7.6%) were called active. Inconclusive results (about 7%) are left out. Calls come from the whole dose curve; as a rule, active = well fitted inhibition curve with a large enough effect; inconclusive = small, poorly fitted or top-dose-only effect; inactive = no such curve, though single readings can be large or run the other way. For the sample, actives were picked, then their nearest neighbours and some compounds at random.

Each compound was assayed against 3-hydroxyacyl-CoA dehydrogenase type-2 (Homo sapiens) (UniProt Q99714) (assay: qHTS Assay for Inhibitors of HSD17B4, hydroxysteroid (17-beta) dehydrogenase 4). Conditions: recombinant HSD17B10, NADH fluorescence kinetic; series mostly up to 57.1 µM; activity change, negative = inhibition: at the top concentration.
Outline: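 Activity followed as NADH fluorescence increase (ex 360, em 450 nm) every 30 seconds for 4 min, using final 90 uM beta-hydroxybutyryl CoA and 1 mM NAD+. Recombinant His-tagged enzyme, 20 nM, pH 9.0 Tris buffer, 15 min compound preincubation.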
% is set by controls: 0 for no effect and ±100 for the full control effect; potency is the fitted concentration of half-maximal effect.
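Note: the protocol describes HADH2 (HSD17B10) and not the HSD17B4 of the title; nearly all actives have a fitted effect of over 70% in size.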

Activity change, negative = inhibition, inactive:
C[C@H]1CC[C@H](C(=O)O)N[C@@H]1c1ccc(C#Cc2ccccc2)cc1 -1.28% [at 11.4 µM]
CCCCNC(=O)CSc1nnc(-c2ccco2)n1C 2.87%
Cc1cccc(OCc2nnc(SCn3nnc4ccccc4c3=O)o2)c1 -9.02%
CS(=O)(=O)N1CCN(C(=O)c2cc3ccccc3oc2=O)CC1 -9.3%
O=C(Nc1cccc(F)c1)c1ccc(S(=O)(=O)N2CCCC2)cc1 1.79%
BrC1C(Br)C(Br)C(Br)C(Br)C1Br (stereo unspecified) -23.1%
COC(=O)[C@@H]1C[C@@]2(O)[C@@H](O)[C@@H](O)[C@@H](O)C[C@H]2N1Cc1ccc(C)s1 15%
CCC(C)(C)N=C(NC#N)Nc1cccnc1 -14.3%
CCn1c(COc2ccccc2)nnc1SCC(=O)Nc1ccc2c(c1)OCCO2 6.16%
Cc1nc2ccccc2c(=O)n1CCCn1ccnc1 2.75%
CCCC(C(=O)N1CCOCC1)N1C(=O)C2C3C=CC(C3)C2C1=O (stereo unspecified) 3.68%
CC(=O)N(CC1CCCO1)C1(C(=O)NC2CCCC2)CCCCC1 (stereo unspecified) 11.9%
COc1ccc(NC(=O)CN2CCN(S(=O)(=O)c3ccc(F)cc3)CC2)cc1Cl 10.4%
O=c1c2[nH]c3ccc(Cl)cc3c2ncn1Cc1ccccn1 -4.52%
O=C1c2ccccc2C(=O)N1CCCSc1ccccc1 -1.64% [at 11.4 µM]
Cc1ccccc1CSc1nnc(-c2ccccn2)n1N 4.98%
CCOC(=O)N1CCN(C(=O)c2n[nH]c(=O)c3ccccc23)CC1 0.0442%
O=C(Nc1cccnc1)c1ccc2c(c1)OCO2 -2.27%
CC(=O)OC1CCC2(O)CC1(C)CCC1C2CC1(C)C (stereo unspecified) -5.12%
CSc1cccc(NC(=O)CSc2ccccc2)c1 -27.3%
Cc1cc(Cl)c(S(=O)(=O)NCC2CCCO2)cc1OCC(N)=O (stereo unspecified) 4.23%
O=C(c1ccccc1)N1CCN(C(=O)N2CCCCC2)CC1 3.89%
CCOC(=O)CSc1nnc(CNc2ccc(F)cc2)o1 -11.8%
COC(=O)[C@H](C)[C@H]1C[C@]1(C)[C@H](NC(=O)OCc1ccccc1)c1ccccc1 -4.85%
Cc1cc(=O)oc(C)c1C(=O)Nc1cnc2ccccc2c1 -0.842%
Cc1ccc(Br)cc1 2.4%
Cn1cc(-c2nc3cncnc3n(-c3ccccc3)c2=O)c2ccccc21 6.28%
O=C(COc1ccc2oc3c(c2c1)CCCC3)Nc1ccccn1 5.38%
CC(c1cccnc1)N(CCN(C)C)C(=O)Nc1ccc(Cl)c(Cl)c1 (stereo unspecified) 5.22%
N#Cc1c(NC(=O)CCCN2C(=O)c3ccccc3C2=O)oc(-c2ccccc2)c1-c1ccccc1 5.71%
COc1ccc(C2C3=C(CC(C)(C)CC3=O)Oc3ncn4nc(-c5cccnc5)nc4c32)cc1OC (stereo unspecified) 6.85%
COC(=O)CNS(=O)(=O)c1ccc(Cc2ccc(S(=O)(=O)NCC(=O)OC)cc2)cc1 3.44%
CCOC(=O)CSc1nnc(CNC(=O)Cc2ccccc2)n1-c1ccccc1OC -4.39%
CC1CCN(c2nc3c(c(=O)[nH]c(=O)n3C)n2CCCc2ccccc2)CC1 8.8%
COCCNc1ncnc2ccc(-c3ccccc3CN(C)C)cc12 4.95%
CC(=O)c1c(C)n(-c2ccc(N(C)C)cc2)c2ccc(OCC(N)=O)cc12 -11.9%

Potency, active:
C[C@@H]1O[C@@H](O[C@@H]2[C@@H](O)[C@H](OCCc3ccc(O)c(O)c3)O[C@H](CO[C@@H]3O[C@H](CO)[C@@H](O)[C@H](O)[C@H]3O)[C@H]2OC(=O)/C=C/c2ccc(O)c(O)c2)[C@H](O)[C@H](O)[C@H]1O 2 µM
CCOc1ccc2nc(NCCNS(=O)(=O)c3ccccc3)c(C#N)cc2c1 25.1 µM
O=C(NCc1ccccn1)c1ccc2nc(-c3ccco3)c(-c3ccco3)nc2c1 12.6 µM
CCOC(=O)Cc1c(C)nc2c(C#N)c(C)nn2c1C 25.1 µM
CC(=O)Nc1ccc(-c2cn3cccnc3n2)cc1 10 µM
CCCn1c(=NC(C)=O)c(C(=O)OCC)cc2c(=O)n3ccccc3nc21 20 µM
COc1ccc2[nH]c(=O)c(CN(Cc3nnnn3CCc3ccccc3)CC3CCCO3)cc2c1 (stereo unspecified) 25.1 µM
CN1CCc2c(sc3c2c(NCc2ccco2)nc2nnnn23)C1 31.6 µM
COC(=O)c1cnn2c(C(F)(F)F)cc(-c3ccco3)nc12 25.1 µM

Potency, inactive:
O=C(Nc1cccc(NC(=O)N2CCN(c3ccccc3)CC2)c1)N1CCN(c2ccccc2)CC1
